Test results reported in PubChem BioAssay (NCATS).
Values joined by “and” are separate entries in the source; they are usually repeats but may differ in a detail not shown here. Identical values can stand only once. Inconclusive results are not listed. Active and inactive are the calls of the source. Unless noted, the call rests on the fitted dose curve; in most records, active means well fitted curve in either direction with a large enough effect (not every such curve was filed as active); inconclusive means small, poorly fitted or top-dose-only effect, or another doubt; inactive means flat fitted curve, though single readings scatter.

Columns and labels:
[1] = AP1 Signaling Pathway (AID 357);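 further: ME-180 reporter cells stimulated with EGF at its EC50 level; on the % scale 0 is the no-effect control and ±100 the full control effect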
Method in brief: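 Read-out was the 460nm/530nm emission ratio (excitation 405nm) after CCF4 loading for 2.5 hours at room temperature. Cells carried an AP-1-driven beta-lactamase reporter, were stimulated with EC50 EGF plus compound for 5 hours, and AC50 values came from titrations.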

[2] = Cell Viability - BJ (AID 421; calls by dose curve;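 further: potency means the concentration at half of the fitted maximal effect; cells exposed to compound for 40 hours at 37 °C before readout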); settings: BJ fibroblast viability, qHTS
Method in brief: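 Cytotoxicity as drop in intracellular ATP (CellTiter-Glo, 20 min RT) after 40 hr compound exposure of BJ fibroblasts at 37 °C. Titrations scaled between DMSO and 100 uM tamoxifen, Hill-fitted for AC50.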

[3] = Cell Viability - Jurkat (AID 426;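 active means dose-dependent loss of cell ATP signal giving a full or clear fitted curve, ranked by lower potency value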;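 further: potency means the concentration at half of the fitted maximal effect; cells exposed to compound for 40 hours at 37 °C before ATP read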); settings: qHTS
Method in brief: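 Cells of the human T-cell leukemia line Jurkat (E6-1) are seeded at 5000 per well, treated with compound across a concentration range for 40 hours at 37 °C, then lysed with CellTiter-Glo; luminescence reports ATP.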

[4] = Cell Viability - Hek293 (AID 427;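 active means compounds whose dose-response curve shows a full or clear partial loss of cell viability, called from curve shape rather than a numeric limit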;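 further: potency means the concentration at half of the fitted maximal effect; cells exposed to compound for 40 hours at 37 °C before reading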); settings: qHTS
Method in brief: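 Luminescent ATP content (CellTiter-Glo, 20 min at room temperature) was measured after a 40 hr, 37 °C compound exposure of HEK293 cells. AC50 values came from Hill-equation fits of qHTS concentration-response data normalized to DMSO and 100 uM tamoxifen.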

[5] = Cell Viability - HepG2 (AID 433; calls by dose curve;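 further: potency means the concentration at half of the fitted maximal effect; potency for ATP loss meaning cytotoxicity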); settings: qHTS
Method in brief: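 Read-out is luciferase-based quantitation of cellular ATP as a measure of viable HepG2 cells after 40 h treatment at 37 °C. Signal decrease is scaled between DMSO-only and 100 uM tamoxifen controls, with AC50 fitted by the Hill equation.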

[6] = Cell Viability - MRC5 (AID 434; calls by dose curve;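 further: potency means the concentration at half of the fitted maximal effect; potency reflects cytotoxicity seen as loss of intracellular ATP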); settings: MRC5 lung fibroblast viability, qHTS
Method in brief: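 AC50 values come from Hill-equation fits of intracellular ATP loss, measured by CellTiter-Glo luminescence. Normal lung fibroblasts (MRC5) had 40 hr compound treatment at 37 C, normalized between DMSO and 100 uM tamoxifen.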

[7] = Cell Viability - SK-N-SH (AID 435; calls by dose curve;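 further: potency means the concentration at half of the fitted maximal effect; compound exposure lasted 40 h at 37 °C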); settings: SK-N-SH neuroblastoma cell viability qHTS
Method in brief: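 Luminescent ATP signal served as the viability read-out after 40 hours of compound treatment of human neuroblastoma SK-N-SH cells. Concentration-response data, scaled between DMSO and 100 uM tamoxifen, gave AC50 values by standard Hill modeling.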

[8] = Stat Signaling Pathway (AID 446); settings: ME-180 (cervical carcinoma) SIE beta-lactamase reporter, IL-6 stimulated, 5 h;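 further: ME-180 cervical cancer cells given 40 pM IL-6 alongside compound; SIE-controlled beta-lactamase reporter measured as 460/530 nm FRET emission ratio; on the % scale 0 is the no-effect control and ±100 the full control effect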
Method in brief: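 FRET read-out (405 nm excitation, 460/530 nm emission) of a beta-lactamase reporter under a STAT-inducible element in ME-180 cervical carcinoma cells. Cells with compound receive 40 pM IL-6 for 5 h. Values are normalised to AC90 stimulation and AC90 JAK-inhibitor controls.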

[9] = molecular target: Glucocorticoid receptor (Homo sapiens) (UniProt P04150); assay: GR-GFP Redistribution (AID 450;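 active means compounds whose dose series gives a full or clear partial fitted curve of increased nuclear translocation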; further: potency means the concentration at half of the fitted maximal effect); settings: U2OS GR-GFP nuclear translocation, laser cytometry, 2 h
[10] = molecular target: Mitogen-activated protein kinase 10 (Mus musculus) (UniProt Q61831); assay: JNK3 AlphaScreen Assay (AID 530);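 further: kinase came from lysate of stimulated human HepG2 cells; signal reports phosphorylation of biotinylated GST-cJun 1-79 at Ser73 with 10 µM ATP; on the % scale 0 is the no-effect control and ±100 the full control effect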
Method in brief: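 qHTS titrations with 15 min compound pre-incubation before adding ATP (10 uM final). Read-out: AlphaScreen of Ser73-phosphorylated biotin-GST-cJun using HepG2 lysate JNK3 activated by IL-1β and TNFα.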

[11] = Cell Viability - N2a (AID 540; active means well fitted curve in the direction sought with a large enough effect; an effect the other way counts as inactive or inconclusive;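 further: cells exposed to compound for 40 h at 37 °C; plate controls were DMSO alone for no effect and tamoxifen control for full effect; nearly all actives have a fitted effect of over 45% in size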); settings: N2a mouse neuroblastoma cell viability; activity change, negative = cytotoxicity: at 92.2 µM (top of the series)
Method in brief: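 Cytotoxicity was scored as loss of cellular ATP in N2a cells, a mouse neuroblastoma line. Compounds are applied in a qHTS concentration series for 40 hr at 37 °C.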

[12] = Cell Viability - HUV-EC-C (AID 542; active means well fitted curve in the direction sought with a large enough effect; an effect the other way counts as inactive or inconclusive; further: on the % scale 0 is the no-effect control and ±100 the full control effect; nearly all actives have a fitted effect of over 35% in size)
Method in brief: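 Cells were seeded at 1000 per well and incubated 5 hr at 37 °C before compound addition. After 40 hr at 37 °C, CellTiter-Glo reagent was added for 20 min and luminescence read. AC50 values came from Hill-equation modelling.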

[13] = Cell Viability - SH-SY5Y (AID 544; active means well fitted curve in the direction sought with a large enough effect; an effect the other way counts as inactive or inconclusive;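 further: 0% = DMSO alone and -100% = 100 µM tamoxifen; nearly all actives have a fitted effect of over 55% in size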); settings: SH-SY5Y neuroblastoma cell viability; viability change, negative = cytotoxic: at 92.2 µM (top of the series)
Method in brief: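 Cells were plated at 1500 per well and allowed 5 hr at 37 °C. Compounds were added across a concentration range and incubated 40 hr at 37 °C. CellTiter-Glo was added for 20 min at room temperature before luminescence reading.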

[14] = Cell Viability - Renal Proximal Tubule (AID 545; active means well fitted curve in the direction sought with a large enough effect; an effect the other way counts as inactive or inconclusive;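 further: 0% = DMSO only and -100% = 100 µM tamoxifen; nearly all actives have a fitted effect of over 40% in size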); settings: renal proximal tubule cells viability, primary cells of rat origin; activity change, negative = cytotoxicity: at 91.7 µM (top of the series)
Method in brief: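 Luminescent ATP signal (CellTiter-Glo) served as the viability read-out after 40 hr compound exposure of freshly isolated rat proximal tubule cells at 37 °C. Concentration-dependent ATP loss was fitted with the Hill equation to give AC50.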

[15] = Cell Viability - Mesenchymal (AID 546; active means well fitted curve in the direction sought with a large enough effect; an effect the other way counts as inactive or inconclusive;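 further: cells exposed to compound for 40 hours before reading; 0% = DMSO only and -100% = 100 µM tamoxifen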); settings: mesenchymal cells viability, qHTS; activity change, negative = cytotoxicity: at 91.7 µM (top of the series)
Method in brief: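 CellTiter-Glo luminescence (intracellular ATP, 20 min room temperature) after 40 hr compound exposure at 37 °C of 1000 glomerulus-derived human kidney mesenchymal cells/well; AC50 values obtained by fitting qHTS concentration-response data to the Hill equation.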

[16] = molecular target: 3',5'-cyclic-AMP phosphodiesterase 4B (Homo sapiens) (UniProt Q07343); assay: qHTS Assay for Inhibitors of PDE-IV (AID 607; active means well fitted activation curve with a large enough effect in the main read-out, with a control signal flat, not every such curve was filed as active; further: % of control where 0% means no effect)
Method in brief: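 Cell-based read-out of cAMP via a modified cyclic nucleotide-gated channel and membrane potential dye (535/590 nm) in HEK293 cells expressing PDE4 endogenously. Compounds tested up to 22.9 uM final; 100 uM RO 20-1724 reference.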

[17] = Cellular Toxicity (caspase-3) HepG2 (AID 654; active means well fitted curve in the direction sought with a large enough effect; an effect the other way counts as inactive or inconclusive;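 further: cells exposed to compound for 16 hours before reading; 0% = DMSO alone and 100% = caspase signal from 100 µM tamoxifen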)
Method in brief: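 Caspase 3/7 activation in HepG2 is measured as rising luminescence after a 16 hr treatment at 37 °C. Values are scaled between DMSO basal and 100 uM tamoxifen, and AC50 is fitted with the Hill equation.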

[18] = molecular target: Lysosomal acid glucosylceramidase (Homo sapiens) (UniProt P04062); assay: Glucocerebrosidase-p2 (AID 348; in the data active means potency below about 10 µM; further: potency means the concentration at half of the fitted maximal effect); settings: purified GBA, blue fluorogenic substrate, 40 min
Method in brief: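 Normal human glucocerebrosidase (0.2 nM) with blue fluorogenic substrate (80 uM final) in citrate/phosphate pH 5.9 with 10mM sodium taurocholate, 0.01% tween-20; 40 min RT, NaOH/glycine stop; fluorescence Ex 365/Em 440; AC50 from a titration from 0.6 nM upwards.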

[19] = Cell Viability - NIH 3T3 (AID 541; active means well fitted curve in the direction sought with a large enough effect; an effect the other way counts as inactive or inconclusive;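 further: plate controls were DMSO alone for no effect and tamoxifen positive control for full effect; nearly all actives have a fitted effect of over 25% in size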); settings: NIH 3T3 cell viability, qHTS; at 92.2 µM (top of the series)
Method in brief: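 Cells seeded at 1000/well, rested 5 hr at 37 °C, then dosed and incubated 40 hr at 37 °C. CellTiter-Glo added, 20 min room temperature, luminescence read. AC50 by Hill fit.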

[20] = Cell Viability - H-4-II-E (AID 543; active means well fitted curve in the direction sought with a large enough effect; an effect the other way counts as inactive or inconclusive; further: on the % scale 0 is the no-effect control and ±100 the full control effect; nearly all actives have a fitted effect of over 35% in size)
Method in brief: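 Cells seeded at 1500 per well and rested 5 hr; compounds added; 40 hr incubation at 37 °C; CellTiter-Glo added, 20 min at room temperature; luminescence read. Hill-equation fits gave AC50.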

Glucocorticoid receptor (Homo sapiens), sequence (P04150 whole entry, looked up): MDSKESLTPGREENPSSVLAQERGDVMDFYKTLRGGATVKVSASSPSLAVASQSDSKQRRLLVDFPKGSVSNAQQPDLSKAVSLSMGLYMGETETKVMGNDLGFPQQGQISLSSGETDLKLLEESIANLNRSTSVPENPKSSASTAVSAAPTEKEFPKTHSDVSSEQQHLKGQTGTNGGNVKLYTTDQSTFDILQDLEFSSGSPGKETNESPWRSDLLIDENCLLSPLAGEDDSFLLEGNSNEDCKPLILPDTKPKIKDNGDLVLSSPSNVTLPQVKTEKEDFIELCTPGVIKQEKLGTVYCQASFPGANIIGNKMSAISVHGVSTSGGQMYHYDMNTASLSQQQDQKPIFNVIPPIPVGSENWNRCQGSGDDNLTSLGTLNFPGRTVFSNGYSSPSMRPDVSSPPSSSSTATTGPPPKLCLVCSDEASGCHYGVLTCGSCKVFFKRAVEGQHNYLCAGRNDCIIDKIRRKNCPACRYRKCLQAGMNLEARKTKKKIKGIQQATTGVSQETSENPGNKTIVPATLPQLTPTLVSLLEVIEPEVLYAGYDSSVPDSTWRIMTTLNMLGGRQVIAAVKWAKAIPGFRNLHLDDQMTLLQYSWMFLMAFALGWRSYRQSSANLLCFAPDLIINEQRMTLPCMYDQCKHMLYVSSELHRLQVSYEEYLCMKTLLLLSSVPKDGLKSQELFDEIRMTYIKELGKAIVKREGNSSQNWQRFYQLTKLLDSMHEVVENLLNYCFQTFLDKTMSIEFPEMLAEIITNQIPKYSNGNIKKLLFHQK
3',5'-cyclic-AMP phosphodiesterase 4B (Homo sapiens), sequence (Q07343 whole entry, looked up): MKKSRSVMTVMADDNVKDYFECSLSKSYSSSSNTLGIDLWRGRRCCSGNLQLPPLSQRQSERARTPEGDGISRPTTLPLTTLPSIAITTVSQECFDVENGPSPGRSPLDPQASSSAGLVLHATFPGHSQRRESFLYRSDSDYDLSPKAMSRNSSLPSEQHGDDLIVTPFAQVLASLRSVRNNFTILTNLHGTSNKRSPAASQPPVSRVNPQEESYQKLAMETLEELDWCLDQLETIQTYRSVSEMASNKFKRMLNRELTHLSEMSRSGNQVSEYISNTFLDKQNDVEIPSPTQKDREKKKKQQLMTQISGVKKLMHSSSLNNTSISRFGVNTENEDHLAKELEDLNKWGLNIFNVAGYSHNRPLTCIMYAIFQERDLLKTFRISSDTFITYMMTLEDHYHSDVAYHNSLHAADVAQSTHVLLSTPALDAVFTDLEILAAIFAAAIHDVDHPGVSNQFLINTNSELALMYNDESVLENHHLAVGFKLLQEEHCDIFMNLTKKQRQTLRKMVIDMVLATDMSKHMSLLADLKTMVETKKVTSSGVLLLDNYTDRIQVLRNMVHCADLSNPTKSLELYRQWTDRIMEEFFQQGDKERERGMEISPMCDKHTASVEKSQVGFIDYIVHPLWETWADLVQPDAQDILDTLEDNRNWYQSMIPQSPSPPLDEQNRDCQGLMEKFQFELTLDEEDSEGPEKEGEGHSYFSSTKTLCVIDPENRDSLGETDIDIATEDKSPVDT
Lysosomal acid glucosylceramidase (Homo sapiens), sequence (P04062 whole entry, looked up): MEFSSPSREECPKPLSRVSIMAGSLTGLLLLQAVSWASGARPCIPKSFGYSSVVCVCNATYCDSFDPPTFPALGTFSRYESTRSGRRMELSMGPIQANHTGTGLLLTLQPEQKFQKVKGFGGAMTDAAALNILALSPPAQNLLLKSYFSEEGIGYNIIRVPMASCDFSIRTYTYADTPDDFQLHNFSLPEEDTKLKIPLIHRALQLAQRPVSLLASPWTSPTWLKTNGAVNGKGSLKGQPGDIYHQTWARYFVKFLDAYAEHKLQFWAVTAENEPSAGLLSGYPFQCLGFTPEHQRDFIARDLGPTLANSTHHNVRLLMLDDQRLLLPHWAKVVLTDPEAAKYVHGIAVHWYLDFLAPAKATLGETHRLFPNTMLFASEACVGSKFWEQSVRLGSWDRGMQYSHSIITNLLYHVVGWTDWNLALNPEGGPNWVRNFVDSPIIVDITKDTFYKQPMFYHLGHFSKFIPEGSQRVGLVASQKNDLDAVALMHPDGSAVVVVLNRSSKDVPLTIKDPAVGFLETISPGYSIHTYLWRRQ

O=c1c(-c2ccc(O)cc2)coc2cc(O)ccc12
inactive: outcome [1] | Potency [2] > 92 µM | Potency [3] > 92 µM | Potency [4] > 92 µM | Potency [5] > 92 µM | Potency [6] > 92 µM | Potency [7] > 92 µM | activity, negative = inhibition ([8]; at 38 µM (top of the series)) -22% | Potency [9] > 46 µM | outcome [10] | Potency [11] | Potency [12] | Potency [13] | Potency [14] | Potency [15] | outcome [16] | Potency [17]

Clc1ccc(Cn2c(CN3CCCC3)nc3ccccc32)cc1
inactive: outcome [1] | activity, negative = inhibition ([8]; at 17.2 µM (top of the series)) -8.1% and 3.26% | activity, negative = inhibition ([8]; at 38 µM (top of the series)) 0.465% | Potency [9] > 46 µM and > 20.6 µM | outcome [10] | outcome [16]

COCCCCC(=NOCCN)c1ccc(C(F)(F)F)cc1
inactive: outcome [1] | activity, negative = inhibition ([8]; at 17.2 µM (top of the series)) -3.51% | activity, negative = inhibition ([8]; at 38 µM (top of the series)) -10.7% | Potency [9] > 46 µM and > 20.6 µM | outcome [16]

CC(C)(C)c1ccc(C(O)CCCN2CCC(C(O)(c3ccccc3)c3ccccc3)CC2)cc1 (stereo not drawn)
inactive: outcome [1] | activity, negative = inhibition ([8]; at 17.2 µM (top of the series)) -1.77% | Potency [9] > 20.6 µM

O=C(O)CCc1nc(-c2ccccc2)c(-c2ccccc2)o1
inactive: Potency [18] > 11.4 µM | outcome [1] | activity, negative = inhibition ([8]; at 7.69 µM (top of the series)) 5.68% | activity, negative = inhibition ([8]; at 17.2 µM (top of the series)) -0.803% | activity, negative = inhibition ([8]; at 38 µM (top of the series)) -12.8% | Potency [9] > 46 µM and > 20.6 µM | outcome [10] | outcome [16]

O=C1NCC2(CCN(CCc3ccccc3)CC2)O1
inactive: outcome [1] | activity, negative = inhibition ([8]; at 17.2 µM (top of the series)) 8.61% | activity, negative = inhibition ([8]; at 38 µM (top of the series)) 4.62% | Potency [9] > 46 µM and > 20.6 µM | outcome [10] | outcome [16]

CC(C(=O)O)c1ccc(-c2ccccc2)c(F)c1 (stereo not drawn)
inactive: outcome [1] | activity, negative = inhibition ([8]; at 17.2 µM (top of the series)) -6.1% | Potency [9] > 20.6 µM

CCN(CC)C(=O)c1ccc(O)c(OC)c1
inactive: outcome [1] | activity, negative = inhibition ([8]; at 17.2 µM (top of the series)) 4.07% and -1.09% | activity, negative = inhibition ([8]; at 38 µM (top of the series)) -11.7% | Potency [9] > 46 µM and > 20.6 µM | outcome [10] | outcome [16]

C[N+](C)(C)CCCCCC[N+](C)(C)C
inactive: outcome [1] | activity, negative = inhibition ([8]; at 17.2 µM (top of the series)) 8.45% | activity, negative = inhibition ([8]; at 38 µM (top of the series)) 9.91% | outcome [10] | outcome [16]

CC(=O)c1ccc(S(=O)(=O)NC(=O)NC2CCCCC2)cc1
inactive: outcome [1] | Potency [2] > 92 µM | Potency [3] > 92 µM | Potency [4] > 92 µM | Potency [5] > 92 µM | Potency [6] > 92 µM | Potency [7] > 92 µM | activity, negative = inhibition ([8]; at 17.2 µM (top of the series)) -1.46% | activity, negative = inhibition ([8]; at 38 µM (top of the series)) -26.2% | Potency [9] > 46 µM and > 20.6 µM | outcome [10] | Potency [11] | activity change, negative = cytotoxicity [19] -15.1% | Potency [12] | Potency [20] | Potency [13] | Potency [14] | Potency [15] | outcome [16] | Potency [17]

CCCCC1C(=O)N(c2ccccc2)N(c2ccccc2)C1=O
inactive: outcome [1] | Potency [2] > 92 µM | Potency [4] > 92 µM | Potency [5] > 92 µM | Potency [6] > 92 µM | Potency [7] > 92 µM | activity, negative = inhibition ([8]; at 17.2 µM (top of the series)) -15.3% | activity, negative = inhibition ([8]; at 38 µM (top of the series)) -22.4% | Potency [9] > 46 µM and > 20.6 µM | outcome [10] | Potency [11] | activity change, negative = cytotoxicity [19] -19.1% | Potency [12] | Potency [20] | Potency [13] | Potency [14] | Potency [15] | outcome [16] | Potency [17]
